# Data: PubChem BioAssay (NCI)
# Where “and” joins values, the source holds several entries; their conditions need not be identical. Equal values may be shown once. Compounds without any hit were thinned out: in the full panel of roughly 79,000, 15% have a hit. More than one record can exist for a structure, and the calls need not agree. Calls of active or inactive are those of the source. Rule as the data show it: active = growth inhibition above about 70%; inactive = the rest.
# Experiments:
# [1] = NCI Yeast Anticancer Drug Screen. Data for the rad52 strain (AID 147);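 also: 0% = growth of vehicle-treated control cultures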; conditions: S. cerevisiae rad52 mutant growth inhibition, stronger effect = higher value
# Summary of the method: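 Read-out: growth inhibition versus vehicle-treated controls. Cells were a DNA repair-deficient yeast strain treated with compounds.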
# [2] = NCI Yeast Anticancer Drug Screen. Data for the wt1 strain (AID 149);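 also: 0% = growth of vehicle-treated wt1 cultures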; conditions: S. cerevisiae wt1 strain (SPY 50644) growth inhibition, stronger effect = higher value
# Summary of the method: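 Readout: yeast growth inhibition, normalised to vehicle controls, in the wt1 strain exposed to test compounds.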
# [3] = NCI Yeast Anticancer Drug Screen. Data for the rad50EPP+ strain (AID 151);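 also: 0% = growth of vehicle-treated control cultures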; conditions: S. cerevisiae rad50 mutant strain, stronger effect = higher value
# Summary of the method: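 Growth inhibition read against vehicle controls in rad50EPP+ yeast, a strain altered in DNA damage repair, after compound exposure.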
# [4] = NCI Yeast Anticancer Drug Screen. Data for the mgt1 strain (AID 153); conditions: S. cerevisiae mgt1 mutant growth inhibition, stronger effect = higher value
# Summary of the method: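 mgt1 yeast grown with test compound; read-out is growth inhibition versus vehicle-treated cultures.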
# [5] = NCI Yeast Anticancer Drug Screen. Data for the rad50 strain (AID 155);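 also: 0% = growth of vehicle-only cultures of the same strain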; conditions: S. cerevisiae rad50 strain growth inhibition, stronger effect = higher value
# Summary of the method: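 Compounds were tested on a yeast strain with an engineered DNA damage repair alteration; the reported value is growth inhibition normalised to vehicle treatment.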
# [6] = NCI Yeast Anticancer Drug Screen. Data for the mec2-1 strain (AID 157); conditions: S. cerevisiae mec2-1 strain, stronger effect = higher value
# Summary of the method: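 Yeast mec2-1 mutant treated with compound. Readout: growth inhibition vs vehicle controls.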
# [7] = NCI Yeast Anticancer Drug Screen. Data for the rad14 strain (AID 159);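 also: 0% = growth of vehicle-treated control cultures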; conditions: S. cerevisiae rad14 strain growth inhibition, stronger effect = higher value
# Summary of the method: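 Compound-treated yeast with a defined DNA-repair lesion; growth inhibition normalised to vehicle-treated cultures.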
# [8] = NCI Yeast Anticancer Drug Screen. Data for the sgs1 mgt1 strain (AID 161);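 also: 0% = growth of cultures given vehicle only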; conditions: S. cerevisiae sgs1 mgt1 strain, stronger effect = higher value
# Summary of the method: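 Genetically altered yeast, compound exposure, growth inhibition relative to vehicle.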
# [9] = NCI Yeast Anticancer Drug Screen. Data for the CLN2oe strain (AID 163);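 also: 0% = growth of vehicle-only control cultures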; conditions: S. cerevisiae CLN2oe strain, stronger effect = higher value
# Summary of the method: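 Read-out: yeast growth inhibition, expressed relative to vehicle-only controls. The strain bears an engineered cell-cycle alteration.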
# [10] = NCI Yeast Anticancer Drug Screen. Data for the bub3 strain (AID 167); conditions: S. cerevisiae bub3 mutant strain, stronger effect = higher value
# Summary of the method: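 Growth of a checkpoint-deficient yeast mutant is measured after compound exposure. Values represent inhibition relative to vehicle.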
# [11] = NCI Yeast Anticancer Drug Screen. Data for the wt2 strain (AID 169);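 also: 0% = growth of vehicle-treated yeast cultures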; conditions: S. cerevisiae wt2 strain growth inhibition, stronger effect = higher value
# Summary of the method: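 Read-out: growth inhibition versus vehicle-treated control cultures after compound exposure of the yeast strain.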
# [12] = NCI Yeast Anticancer Drug Screen. Data for the mlh1 strain (AID 171);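 also: 0% = growth of vehicle-treated control cultures of the same strain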; conditions: S. cerevisiae mlh1 strain growth inhibition, stronger effect = higher value
# Summary of the method: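 Read-out: growth inhibition versus vehicle controls. Strain: engineered yeast with a defined DNA repair or cell cycle defect, compound-treated.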
# [13] = NCI Yeast Anticancer Drug Screen. Data for the sgs1 strain (AID 173);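 also: 0% = growth of vehicle-only control cultures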; conditions: S. cerevisiae sgs1 mutant, stronger effect = higher value
# Summary of the method: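 Read-out: yeast growth inhibition relative to vehicle controls, following compound exposure of a strain with a defined DNA repair/cell cycle alteration.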
# [14] = NCI Yeast Anticancer Drug Screen. Data for the mlh1 rad18 strain (AID 175); conditions: S. cerevisiae mlh1 rad18 strain growth inhibition, stronger effect = higher value
# Summary of the method: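 Yeast w/ defined DNA-repair lesions; compound exposure; growth vs vehicle controls → % inhibition.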
# [15] = NCI Yeast Anticancer Drug Screen. Data for the rad18 strain (AID 177); conditions: S. cerevisiae rad18 mutant growth inhibition, stronger effect = higher value
# Summary of the method: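 Readout: growth inhibition vs vehicle controls. Cells: genetically altered yeast strain, DNA repair defect.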
# [16] = at 5.0 µM (retest, dose inferred, filed as 0.5)
# [17] = at 50.0 µM (retest, dose inferred, filed as 5.0)
compound,measurement,setting,value
COc1ccc(/C=C/C(=O)c2ccccc2)cc1OC,growth inhibition,[1]; at 1.2 µM,-42% (inactive)
same,growth inhibition,[1]; at 3.7 µM,-42% (inactive)
same,growth inhibition,[1]; at 11.0 µM,-30% (inactive)
same,growth inhibition,[1]; at 33.0 µM,19% (inactive)
same,growth inhibition,[1]; at 100.0 µM,95% (active)
same,growth inhibition,[2]; at 1.2 µM,-2% (inactive)
same,growth inhibition,[2]; at 3.7 µM,-15% (inactive)
same,growth inhibition,[2]; at 11.0 µM,-2% (inactive)
same,growth inhibition,[2]; at 33.0 µM,28% (inactive)
same,growth inhibition,[2]; at 100.0 µM,92% (active)
same,growth inhibition,[3]; at 1.2 µM,16% (inactive)
same,growth inhibition,[3]; at 3.7 µM,11% (inactive)
same,growth inhibition,[3]; at 11.0 µM,28% (inactive)
same,growth inhibition,[3]; at 33.0 µM,27% (inactive)
same,growth inhibition,[3]; at 100.0 µM,75% (active)
same,growth inhibition,[4]; at 1.2 µM,-3% (inactive)
same,growth inhibition,[4]; at 3.7 µM,-30% (inactive)
same,growth inhibition,[4]; at 11.0 µM,-24% (inactive)
same,growth inhibition,[4]; at 33.0 µM,55% (inactive)
same,growth inhibition,[4]; at 100.0 µM,96% (active)
same,growth inhibition,[5]; at 1.2 µM,12% (inactive)
same,growth inhibition,[5]; at 3.7 µM,1% (inactive)
same,growth inhibition,[5]; [16],22% (inactive)
same,growth inhibition,[5]; at 11.0 µM,-5% (inactive)
same,growth inhibition,[5]; at 33.0 µM,44% (inactive)
same,growth inhibition,[5]; [17],48% (inactive)
same,growth inhibition,[5]; at 50.0 µM,6.55% (inactive) and 84.3% (active)
same,growth inhibition,[5]; at 100.0 µM,96% (active)
same,growth inhibition,[6]; at 1.2 µM,-6% (inactive)
same,growth inhibition,[6]; at 3.7 µM,-12% (inactive)
same,growth inhibition,[6]; [16],-16% (inactive)
same,growth inhibition,[6]; at 11.0 µM,-2% (inactive)
same,growth inhibition,[6]; at 33.0 µM,47% (inactive)
same,growth inhibition,[6]; [17],59% (inactive)
same,growth inhibition,[6]; at 50.0 µM,54% (inactive) and 84% (active)
same,growth inhibition,[6]; at 100.0 µM,95% (active)
same,growth inhibition,[7]; at 1.2 µM,3% (inactive)
same,growth inhibition,[7]; at 3.7 µM,5% (inactive)
same,growth inhibition,[7]; at 11.0 µM,14% (inactive)
same,growth inhibition,[7]; at 33.0 µM,46% (inactive)
same,growth inhibition,[7]; at 100.0 µM,92% (active)
same,growth inhibition,[8]; [16],15% (inactive)
same,growth inhibition,[8]; [17],54% (inactive)
same,growth inhibition,[8]; at 50.0 µM,51.9% (inactive) and 80.3% (active)
same,growth inhibition,[9]; at 1.2 µM,12% (inactive)
same,growth inhibition,[9]; at 3.7 µM,3% (inactive)
same,growth inhibition,[9]; at 11.0 µM,19% (inactive)
same,growth inhibition,[9]; at 33.0 µM,37% (inactive)
same,growth inhibition,[9]; at 100.0 µM,97% (active)
same,growth inhibition,[10]; at 1.2 µM,4% (inactive)
same,growth inhibition,[10]; at 3.7 µM,14% (inactive)
same,growth inhibition,[10]; [16],16% (inactive)
same,growth inhibition,[10]; at 11.0 µM,-36% (inactive)
same,growth inhibition,[10]; at 33.0 µM,62% (inactive)
same,growth inhibition,[10]; [17],88% (active)
same,growth inhibition,[10]; at 50.0 µM,67.5% (inactive) and 83.8% (active)
same,growth inhibition,[10]; at 100.0 µM,95% (active)
same,growth inhibition,[11]; at 1.2 µM,-30% (inactive)
same,growth inhibition,[11]; at 3.7 µM,-33% (inactive)
same,growth inhibition,[11]; at 11.0 µM,-34% (inactive)
same,growth inhibition,[11]; at 33.0 µM,38% (inactive)
same,growth inhibition,[11]; at 100.0 µM,95% (active)
same,growth inhibition,[12]; at 1.2 µM,20% (inactive)
same,growth inhibition,[12]; at 3.7 µM,19% (inactive)
same,growth inhibition,[12]; at 11.0 µM,17% (inactive)
same,growth inhibition,[12]; at 33.0 µM,67% (inactive)
same,growth inhibition,[12]; at 100.0 µM,95% (active)
same,growth inhibition,[13]; at 1.2 µM,-11% (inactive)
same,growth inhibition,[13]; at 3.7 µM,-2% (inactive)
same,growth inhibition,[13]; at 11.0 µM,5% (inactive)
same,growth inhibition,[13]; at 33.0 µM,51% (inactive)
same,growth inhibition,[13]; at 100.0 µM,96% (active)
same,growth inhibition,[14]; [16],3% (inactive)
same,growth inhibition,[14]; [17],79% (active)
same,growth inhibition,[14]; at 50.0 µM,17.4% (inactive) and 76.2% (active)
same,growth inhibition,[15]; at 1.2 µM,-12% (inactive)
same,growth inhibition,[15]; at 3.7 µM,-20% (inactive)
same,growth inhibition,[15]; at 11.0 µM,-8% (inactive)
same,growth inhibition,[15]; at 33.0 µM,72% (active)
same,growth inhibition,[15]; at 100.0 µM,95% (active)
